# Test results taken from publication PMC7862700, “An all-to-all approach to the identification of sequence-specific readers for epigenetic DNA modifications on cytosine”.
# Columns and labels:
# Test in all cases: DAPPL (digital affinity profiling via proximity ligation, sequencing); 10 mM Tris-HCl pH 7.5, 50 mM NaCl, 1 mM DTT, 4% glycerol, room temperature, 30 min; GST-TFs on glutathione beads, 16-mer random dsDNA library, 0.1% formaldehyde crosslink after washing; high values mean tight binding
# Settings in all cases: protein: recombinant; tags: N-terminal GST; dsDNA, one strand shown
# FEV = biological target: T1, FEV (Homo sapiens, UniProt Q99581 1-238)
# T1 sequence: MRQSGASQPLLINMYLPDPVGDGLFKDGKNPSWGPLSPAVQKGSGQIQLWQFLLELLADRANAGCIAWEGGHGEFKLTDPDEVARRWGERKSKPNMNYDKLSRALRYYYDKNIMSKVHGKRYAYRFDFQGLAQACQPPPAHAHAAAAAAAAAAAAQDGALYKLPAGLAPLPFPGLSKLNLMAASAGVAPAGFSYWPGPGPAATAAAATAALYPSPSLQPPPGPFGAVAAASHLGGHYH
# Method in brief: (§1)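 GST fusions of human transcription factors were expressed in yeast and captured with glutathione beads. Once given DNA barcodes and pooled alongside a tag-only sample, they were incubated for 30 min at room temperature with 200 nmole of a random double-stranded 16-mer DNA library in Tris/NaCl/DTT/glycerol buffer, then washed, crosslinked (0.1% formaldehyde), proximity-ligated, PCR-amplified and sequenced on an Illumina NextSeq500. The binding signal of each hexamer is its read frequency for a factor divided by its frequency for the tag-only sample.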
# ETV5 = ETV5 (Homo sapiens, UniProt P41161 1-510)
# Sequence of ETV5 (P41161 whole entry): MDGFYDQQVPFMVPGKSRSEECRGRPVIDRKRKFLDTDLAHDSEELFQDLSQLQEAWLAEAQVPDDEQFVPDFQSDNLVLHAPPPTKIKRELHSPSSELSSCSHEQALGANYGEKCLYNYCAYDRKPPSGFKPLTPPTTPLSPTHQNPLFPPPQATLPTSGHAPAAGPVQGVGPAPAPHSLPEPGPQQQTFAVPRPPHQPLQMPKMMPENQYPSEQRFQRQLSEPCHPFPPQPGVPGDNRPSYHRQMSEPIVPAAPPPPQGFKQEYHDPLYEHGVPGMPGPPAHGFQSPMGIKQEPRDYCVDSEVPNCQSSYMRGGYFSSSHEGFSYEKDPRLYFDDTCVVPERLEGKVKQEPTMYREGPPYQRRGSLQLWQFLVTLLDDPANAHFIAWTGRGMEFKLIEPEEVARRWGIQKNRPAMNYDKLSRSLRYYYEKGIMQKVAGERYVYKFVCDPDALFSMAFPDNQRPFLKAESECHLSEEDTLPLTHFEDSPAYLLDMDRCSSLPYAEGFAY
# Method in brief: as §1
# SPIC = biological target: T2, SPIC (Homo sapiens, UniProt Q8N5J4 1-248)
# T2 sequence: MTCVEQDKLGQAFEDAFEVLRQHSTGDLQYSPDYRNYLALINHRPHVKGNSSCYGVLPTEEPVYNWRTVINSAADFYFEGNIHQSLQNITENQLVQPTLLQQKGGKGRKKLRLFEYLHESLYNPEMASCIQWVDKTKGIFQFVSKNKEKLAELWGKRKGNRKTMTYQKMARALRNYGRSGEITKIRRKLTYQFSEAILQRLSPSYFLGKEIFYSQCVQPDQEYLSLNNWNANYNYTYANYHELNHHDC
# Method in brief: as §1
# ELF4 = ELF4 (Homo sapiens, UniProt Q99607 1-663)
# Sequence of ELF4 (Q99607 whole entry): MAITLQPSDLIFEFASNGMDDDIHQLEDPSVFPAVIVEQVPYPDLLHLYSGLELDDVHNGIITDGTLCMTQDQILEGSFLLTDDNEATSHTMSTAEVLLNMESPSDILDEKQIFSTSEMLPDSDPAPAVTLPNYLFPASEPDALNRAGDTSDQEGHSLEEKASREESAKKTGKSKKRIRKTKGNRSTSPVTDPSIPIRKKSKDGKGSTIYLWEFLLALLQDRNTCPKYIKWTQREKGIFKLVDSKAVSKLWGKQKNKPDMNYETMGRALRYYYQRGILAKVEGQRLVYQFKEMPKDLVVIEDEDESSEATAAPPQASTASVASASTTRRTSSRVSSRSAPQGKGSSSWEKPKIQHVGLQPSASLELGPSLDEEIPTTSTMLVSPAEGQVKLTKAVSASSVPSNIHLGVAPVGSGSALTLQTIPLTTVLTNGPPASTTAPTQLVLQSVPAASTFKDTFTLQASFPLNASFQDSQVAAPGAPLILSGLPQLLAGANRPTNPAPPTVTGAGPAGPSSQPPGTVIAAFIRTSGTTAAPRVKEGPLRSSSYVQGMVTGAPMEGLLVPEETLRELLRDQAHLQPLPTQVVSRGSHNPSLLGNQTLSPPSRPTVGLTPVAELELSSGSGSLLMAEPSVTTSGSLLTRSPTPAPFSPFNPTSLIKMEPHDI
# Method in brief: as §1
# ELK4 = biological target: T3, ELK4 (Homo sapiens, UniProt P28324-2 1-405)
# T3 sequence: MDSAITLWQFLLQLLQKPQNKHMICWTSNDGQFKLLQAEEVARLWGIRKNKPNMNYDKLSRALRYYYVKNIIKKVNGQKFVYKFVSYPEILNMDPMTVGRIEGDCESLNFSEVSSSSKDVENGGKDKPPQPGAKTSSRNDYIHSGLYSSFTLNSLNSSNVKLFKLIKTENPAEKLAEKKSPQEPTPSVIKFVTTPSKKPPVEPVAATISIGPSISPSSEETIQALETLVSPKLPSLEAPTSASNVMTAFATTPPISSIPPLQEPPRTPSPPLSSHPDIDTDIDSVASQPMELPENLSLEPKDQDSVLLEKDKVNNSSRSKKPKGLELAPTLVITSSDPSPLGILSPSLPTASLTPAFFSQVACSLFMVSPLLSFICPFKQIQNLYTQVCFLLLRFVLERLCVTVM
# Method in brief: as §1
# ETV2 = biological target: T4, ETV2 (Homo sapiens, UniProt O00321 1-342)
# T4 sequence: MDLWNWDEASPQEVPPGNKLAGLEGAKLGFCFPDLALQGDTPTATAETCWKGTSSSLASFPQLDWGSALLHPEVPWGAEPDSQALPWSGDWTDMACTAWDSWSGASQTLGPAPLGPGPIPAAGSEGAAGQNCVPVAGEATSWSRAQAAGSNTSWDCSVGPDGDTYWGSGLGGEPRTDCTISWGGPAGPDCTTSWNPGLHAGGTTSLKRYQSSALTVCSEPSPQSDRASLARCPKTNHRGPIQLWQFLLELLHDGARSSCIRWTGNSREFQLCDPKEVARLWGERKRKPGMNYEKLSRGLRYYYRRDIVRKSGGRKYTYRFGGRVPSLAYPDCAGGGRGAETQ
# Method in brief: as §1
# ELF3 = biological target: T5, ELF3 (Homo sapiens, UniProt P78545 1-371)
# T5 sequence: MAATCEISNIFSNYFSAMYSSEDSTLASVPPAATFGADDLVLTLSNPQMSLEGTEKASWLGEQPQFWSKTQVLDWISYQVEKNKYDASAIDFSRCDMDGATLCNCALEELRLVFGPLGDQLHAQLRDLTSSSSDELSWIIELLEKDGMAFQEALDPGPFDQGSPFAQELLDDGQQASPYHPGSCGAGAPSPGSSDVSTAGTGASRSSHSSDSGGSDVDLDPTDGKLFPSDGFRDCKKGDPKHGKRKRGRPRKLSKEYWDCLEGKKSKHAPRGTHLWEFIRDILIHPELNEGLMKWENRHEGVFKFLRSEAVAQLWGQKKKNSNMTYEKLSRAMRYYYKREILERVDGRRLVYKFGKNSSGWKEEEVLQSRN
# Method in brief: as §1
# ETV1 = ETV1 (Homo sapiens, UniProt P50549 1-477)
# Sequence of ETV1 (P50549 whole entry): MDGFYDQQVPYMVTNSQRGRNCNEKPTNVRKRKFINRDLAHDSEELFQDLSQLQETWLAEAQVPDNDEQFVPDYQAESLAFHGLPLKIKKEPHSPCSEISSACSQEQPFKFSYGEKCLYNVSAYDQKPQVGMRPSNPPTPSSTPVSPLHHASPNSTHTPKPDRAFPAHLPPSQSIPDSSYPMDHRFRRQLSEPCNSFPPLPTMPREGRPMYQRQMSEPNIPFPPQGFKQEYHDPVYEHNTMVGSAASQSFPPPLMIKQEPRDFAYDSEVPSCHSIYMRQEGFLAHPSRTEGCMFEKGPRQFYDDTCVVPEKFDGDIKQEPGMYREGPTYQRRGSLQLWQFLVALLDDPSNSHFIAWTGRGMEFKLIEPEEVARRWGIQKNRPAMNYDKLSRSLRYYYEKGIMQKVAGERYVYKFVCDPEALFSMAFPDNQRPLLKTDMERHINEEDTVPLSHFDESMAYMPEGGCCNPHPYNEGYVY
# Method in brief: as §1
# ERF = biological target: T6, ERF (Homo sapiens, UniProt P50548 1-548)
# T6 sequence: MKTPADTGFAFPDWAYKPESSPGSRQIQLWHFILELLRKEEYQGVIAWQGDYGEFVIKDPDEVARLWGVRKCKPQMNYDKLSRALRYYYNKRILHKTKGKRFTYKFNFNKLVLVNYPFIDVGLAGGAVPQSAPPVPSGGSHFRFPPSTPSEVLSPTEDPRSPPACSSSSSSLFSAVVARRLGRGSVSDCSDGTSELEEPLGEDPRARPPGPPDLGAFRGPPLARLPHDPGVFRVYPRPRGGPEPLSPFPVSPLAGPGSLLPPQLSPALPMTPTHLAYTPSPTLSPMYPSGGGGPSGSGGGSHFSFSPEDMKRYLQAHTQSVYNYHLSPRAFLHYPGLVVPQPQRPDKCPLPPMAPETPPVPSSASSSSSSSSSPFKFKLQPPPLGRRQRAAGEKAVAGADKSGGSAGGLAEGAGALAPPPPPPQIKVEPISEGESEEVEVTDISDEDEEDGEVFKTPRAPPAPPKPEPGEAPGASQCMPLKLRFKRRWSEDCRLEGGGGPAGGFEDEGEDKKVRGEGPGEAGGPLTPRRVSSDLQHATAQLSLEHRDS
# Method in brief: as §1
# ETV3L = biological target: T7, ETV3L (Homo sapiens, UniProt Q6ZN32 1-361)
# T7 sequence: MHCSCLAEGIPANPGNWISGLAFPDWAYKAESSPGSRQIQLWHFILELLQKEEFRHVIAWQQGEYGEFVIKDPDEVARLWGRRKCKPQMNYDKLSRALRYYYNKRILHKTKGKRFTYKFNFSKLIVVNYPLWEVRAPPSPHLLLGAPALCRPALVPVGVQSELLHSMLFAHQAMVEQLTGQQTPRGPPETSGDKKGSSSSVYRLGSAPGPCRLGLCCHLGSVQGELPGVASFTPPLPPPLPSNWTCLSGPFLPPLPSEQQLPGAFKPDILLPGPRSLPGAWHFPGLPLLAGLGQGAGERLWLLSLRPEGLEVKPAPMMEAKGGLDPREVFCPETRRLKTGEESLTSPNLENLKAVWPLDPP
# Method in brief: as §1
# ETS2 = biological target: T8, ETS2 (Homo sapiens, UniProt P15036 1-469)
# T8 sequence: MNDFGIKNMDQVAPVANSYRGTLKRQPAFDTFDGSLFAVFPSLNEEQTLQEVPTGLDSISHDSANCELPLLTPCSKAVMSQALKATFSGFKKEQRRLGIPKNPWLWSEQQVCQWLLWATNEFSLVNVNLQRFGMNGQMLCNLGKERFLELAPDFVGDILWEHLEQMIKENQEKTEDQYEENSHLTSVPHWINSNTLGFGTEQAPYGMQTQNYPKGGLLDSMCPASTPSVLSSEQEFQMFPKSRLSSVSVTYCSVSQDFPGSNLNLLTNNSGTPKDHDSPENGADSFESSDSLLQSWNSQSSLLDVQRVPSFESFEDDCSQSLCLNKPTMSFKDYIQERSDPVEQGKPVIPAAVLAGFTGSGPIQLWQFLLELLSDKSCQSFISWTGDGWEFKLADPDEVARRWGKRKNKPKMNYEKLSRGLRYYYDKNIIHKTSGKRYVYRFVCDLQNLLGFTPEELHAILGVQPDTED
# Method in brief: as §1
# SPDEF = biological target: T9, SPDEF (Homo sapiens, UniProt O95238 1-335)
# T9 sequence: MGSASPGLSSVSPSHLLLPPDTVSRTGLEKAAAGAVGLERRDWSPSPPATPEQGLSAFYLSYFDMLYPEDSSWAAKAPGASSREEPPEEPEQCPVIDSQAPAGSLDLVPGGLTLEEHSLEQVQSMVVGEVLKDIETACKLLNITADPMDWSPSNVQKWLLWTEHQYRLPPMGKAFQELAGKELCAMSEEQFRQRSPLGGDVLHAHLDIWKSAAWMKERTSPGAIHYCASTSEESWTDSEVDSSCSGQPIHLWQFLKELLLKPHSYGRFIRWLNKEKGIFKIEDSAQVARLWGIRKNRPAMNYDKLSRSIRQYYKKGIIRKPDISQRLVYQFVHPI
# Method in brief: as §1
# ETV7 = biological target: T10, ETV7 (Homo sapiens, UniProt Q9Y603 1-341)
# T10 sequence: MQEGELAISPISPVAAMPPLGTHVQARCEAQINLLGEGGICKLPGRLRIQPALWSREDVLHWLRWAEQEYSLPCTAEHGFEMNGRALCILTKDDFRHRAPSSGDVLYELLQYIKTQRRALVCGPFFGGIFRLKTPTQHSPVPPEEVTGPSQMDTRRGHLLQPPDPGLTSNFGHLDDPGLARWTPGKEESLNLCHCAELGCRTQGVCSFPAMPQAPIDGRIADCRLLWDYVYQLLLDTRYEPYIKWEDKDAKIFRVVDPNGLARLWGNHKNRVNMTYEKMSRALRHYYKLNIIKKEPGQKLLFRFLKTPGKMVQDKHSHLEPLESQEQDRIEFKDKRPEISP
# Method in brief: as §1
# ELF5 = biological target: T11, ELF5 (Homo sapiens, UniProt Q9UKW6-2 1-255)
# T11 sequence: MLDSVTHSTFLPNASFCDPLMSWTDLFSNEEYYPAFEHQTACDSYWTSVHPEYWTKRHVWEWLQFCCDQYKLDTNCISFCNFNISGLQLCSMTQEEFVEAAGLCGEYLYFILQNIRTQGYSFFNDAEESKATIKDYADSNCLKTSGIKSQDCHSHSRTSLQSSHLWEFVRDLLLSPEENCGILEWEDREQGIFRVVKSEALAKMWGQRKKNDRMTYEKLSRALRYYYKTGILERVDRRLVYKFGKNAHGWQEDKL
# Method in brief: as §1
# ETV3 = biological target: T12, ETV3 (Homo sapiens, UniProt P41162-2 1-143)
# T12 sequence: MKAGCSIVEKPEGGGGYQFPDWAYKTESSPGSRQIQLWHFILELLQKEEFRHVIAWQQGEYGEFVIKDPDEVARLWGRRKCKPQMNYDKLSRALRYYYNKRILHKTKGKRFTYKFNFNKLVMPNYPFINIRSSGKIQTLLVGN
# Method in brief: as §1
# ETV6 = ETV6 (Homo sapiens, UniProt P41212 1-452)
# Sequence of ETV6 (P41212 whole entry): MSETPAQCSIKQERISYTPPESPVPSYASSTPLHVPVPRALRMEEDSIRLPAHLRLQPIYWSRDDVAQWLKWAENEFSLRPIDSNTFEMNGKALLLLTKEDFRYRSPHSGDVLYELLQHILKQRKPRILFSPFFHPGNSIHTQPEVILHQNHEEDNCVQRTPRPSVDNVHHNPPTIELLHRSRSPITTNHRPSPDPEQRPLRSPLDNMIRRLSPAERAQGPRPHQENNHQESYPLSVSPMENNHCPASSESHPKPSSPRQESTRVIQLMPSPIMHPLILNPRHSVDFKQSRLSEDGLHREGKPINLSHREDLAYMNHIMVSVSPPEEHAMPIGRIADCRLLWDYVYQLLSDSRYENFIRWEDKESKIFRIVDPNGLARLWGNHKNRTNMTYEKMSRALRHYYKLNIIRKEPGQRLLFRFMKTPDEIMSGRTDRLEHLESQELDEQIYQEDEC
# Method in brief: as §1
Sequence,binding signal (FEV),binding signal (ETV5),binding signal (SPIC),binding signal (ELF4),binding signal (ELK4),binding signal (ETV2),binding signal (ELF3),binding signal (ETV1),binding signal (ERF),binding signal (ETV3L),binding signal (ETS2),binding signal (SPDEF),binding signal (ETV7),binding signal (ELF5),binding signal (ETV3),binding signal (ETV6)
AGTGTT,"1.02 fold enrichment (6-mer frequency, TF over GST control)","1.06 fold enrichment (6-mer frequency, TF over GST control)","1.18 fold enrichment (6-mer frequency, TF over GST control)","1.05 fold enrichment (6-mer frequency, TF over GST control)","1.08 fold enrichment (6-mer frequency, TF over GST control)","1.07 fold enrichment (6-mer frequency, TF over GST control)","1.26 fold enrichment (6-mer frequency, TF over GST control)","1.06 fold enrichment (6-mer frequency, TF over GST control)","1.13 fold enrichment (6-mer frequency, TF over GST control)","1.1 fold enrichment (6-mer frequency, TF over GST control)","1.1 fold enrichment (6-mer frequency, TF over GST control)","1.13 fold enrichment (6-mer frequency, TF over GST control)","1.14 fold enrichment (6-mer frequency, TF over GST control)","1.3 fold enrichment (6-mer frequency, TF over GST control)","1.08 fold enrichment (6-mer frequency, TF over GST control)","1.11 fold enrichment (6-mer frequency, TF over GST control)"
AGGAAG,"1.24 fold enrichment (6-mer frequency, TF over GST control)","1.44 fold enrichment (6-mer frequency, TF over GST control)","1.51 fold enrichment (6-mer frequency, TF over GST control)","1.21 fold enrichment (6-mer frequency, TF over GST control)","1.11 fold enrichment (6-mer frequency, TF over GST control)","1.4 fold enrichment (6-mer frequency, TF over GST control)","1.52 fold enrichment (6-mer frequency, TF over GST control)","1.5 fold enrichment (6-mer frequency, TF over GST control)","1.2 fold enrichment (6-mer frequency, TF over GST control)","1.33 fold enrichment (6-mer frequency, TF over GST control)","1.5 fold enrichment (6-mer frequency, TF over GST control)","1.15 fold enrichment (6-mer frequency, TF over GST control)","1.23 fold enrichment (6-mer frequency, TF over GST control)","2.03 fold enrichment (6-mer frequency, TF over GST control)","1.54 fold enrichment (6-mer frequency, TF over GST control)","1.71 fold enrichment (6-mer frequency, TF over GST control)"
TGTCCC,"1.39 fold enrichment (6-mer frequency, TF over GST control)","1.35 fold enrichment (6-mer frequency, TF over GST control)","1.26 fold enrichment (6-mer frequency, TF over GST control)","1.29 fold enrichment (6-mer frequency, TF over GST control)","1.4 fold enrichment (6-mer frequency, TF over GST control)","1.44 fold enrichment (6-mer frequency, TF over GST control)","1.65 fold enrichment (6-mer frequency, TF over GST control)","1.31 fold enrichment (6-mer frequency, TF over GST control)","1.26 fold enrichment (6-mer frequency, TF over GST control)","1.18 fold enrichment (6-mer frequency, TF over GST control)","1.41 fold enrichment (6-mer frequency, TF over GST control)","1.34 fold enrichment (6-mer frequency, TF over GST control)","1.46 fold enrichment (6-mer frequency, TF over GST control)","1.44 fold enrichment (6-mer frequency, TF over GST control)","1.2 fold enrichment (6-mer frequency, TF over GST control)","1.28 fold enrichment (6-mer frequency, TF over GST control)"
